Screens as filed in PubChem BioAssay.
JMJD2A Tudor inh = inhibitors of human JMJD2A Tudor domain; Potency, µM (top dose mostly 114 µM), for the others: at the top dose activity change, negative = inhibition, most hits filed as inhibitors; O75164; 4.4% of 390,000 active; AID 504339; AlphaScreen JMJD2A-Tudor / H3K4me3 peptide binding; also: % is scaled to controls: 0 for no effect and ±100 for the full control effect; nearly all actives have a fitted effect of over 50% in size
BAZ2B block = inhibitors of human BAZ2B bromodomain | AlphaScreen BAZ2B-H3K14Ac peptide displacement | Potency, µM (series often up to 114 µM), for inactives: at the highest dose activity change, negative = inhibition, hits mostly inhibitors | 4.4% of 360,000 active | Q9UIF8; also: % is scaled to controls: 0 for no effect and ±100 for the full control effect; nearly all actives have a fitted effect of over 60% in size
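Multi-concentration screen (max 110 uM) measuring displacement of acetylated histone H3 peptide from BAZ2B by AlphaScreen, using 50 nM protein, 50 nM peptide and 10 ug/mL streptavidin donor plus Ni-chelate acceptor beads.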
HP1b chromo inh = blocks HP1-beta chromodomain binding to methylated histone tails; P83916; AlphaScreen HP1-beta / biotin-H3K9me3 peptide binding; Potency, µM (doses to about 114 µM), for inactives: at the top dose activity change, negative = inhibition, most hits filed as inhibitors; 0.56% of 390,000 active; AID 540317; also: nearly all actives have a fitted effect of over 70% in size
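Compound inhibition of the preformed complex between 50 nM HP1-beta and 50 nM biotinylated H3K9me3 peptide was read by AlphaScreen. Buffer was PBS pH 7.4 with 0.01% Tween-20. Incubations ran 30 min at room temperature, with 10 ug/mL donor/acceptor beads.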
L3MBTL1 inh = L3MBTL1 (human) inhibition. Q9Y468. AlphaScreen L3MBTL1–H3K9me1 peptide binding. Potency, µM (top dose mostly 57.1 µM), for inactives: top-dose activity, negative = inhibition, hits mostly inhibitors. 0.66% of 230,000 active. AID 485360; also: % is scaled to controls: 0 for no effect and ±100 for the full control effect; nearly all actives have a fitted effect of over 60% in size
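L3MBTL1 50 nM + b-AHA-H3(1-15)K9me1 75 nM, 30 min RT; compound added, 30 min RT; streptavidin donor/Ni-chelate acceptor beads 10 ug/mL each final, 30 min RT dark; AlphaScreen read.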
G9a block = G9a (human) methyltransferase inhibition; G9a H3K9 monomethylation, AlphaScreen, 2 h; Potency, µM (doses to about 102 µM), for inactives: top-dose activity, negative = inhibition, most hits filed as inhibitors; 8.8% of 350,000 active; also: % is scaled to controls: 0 for no effect and ±100 for the full control effect; nearly all actives have a fitted effect of over 75% in size
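Step 1: enzyme (final 20 nM) with compound, 15 min RT. Step 2: substrate peptide 500 nM and SAM 20 uM, 2 h RT. Step 3: anti-H3K9me1 antibody and AlphaScreen beads, 10 min, then plate read.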
Sfp inh = blocks B. subtilis Sfp PPTase activity; Q9F4F7; Biochemical Sfp PPTase activity, qHTS; Potency, µM, inactives show largest response in the series, negative = inhibition, most hits filed as inhibitors; 3.5% of 310,000 active;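 also: the enzyme is Sfp with the accession as filed and its product quenches rhodamine fluorescence; 0% = enzyme reaction without inhibitor and -100% = no enzyme wells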
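Compounds were incubated with enzyme (final 15 nM) for 15 min at room temperature before substrate addition started the reaction. Fluorescence at 525 nm excitation, 598 nm emission was recorded immediately and after 30 minutes.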
* = called active by the depositor; ? = inconclusive; nt = no result given; ! = not confirmed by another sample; [ ] = remark or other dose. The list is not random: actives were taken first. Their share in the collection is about 12%. Calls follow the shape of the dose curve; as a rule, active = well fitted curve in the direction sought with a large enough effect; inconclusive = small, poorly fitted or top-dose-only effect, or another doubt; inactive = no such curve, though single readings can be large; an effect the other way counts as inactive or inconclusive. Potency is read from the fitted curve at half-maximal effect.

SMILES	JMJD2A Tudor inh	BAZ2B block	HP1b chromo inh	L3MBTL1 inh	G9a block	Sfp inh
C=CCn1c(O)c(C=NCCCOc2ccc(CC)cc2)c(=O)[nH]c1=S	-17.5%	1.3%	24.4%	0.5%	?	-28.6%
CC1CC[C@@]2(OC1)O[C@@H]1[C@@H](O)[C@H]3C4CC[C@H]5C[C@@H](O[C@@H]6O[C@H](CO)[C@H](O[C@@H]7O[C@H](CO)[C@@H](O)[C@H](O[C@@H]8OC[C@@H](O)[C@H](O)[C@H]8O)[C@H]7O[C@@H]7O[C@H](CO)[C@@H](O)[C@H](O[C@@H]8O[C@H](CO)[C@@H](O)[C@H](O)[C@H]8O)[C@H]7O)[C@H](O)[C@H]6O)[C@H](O)C[C@]5(C)C4CC[C@]3(C)[C@H]1[C@@H]2C (some centres not stated)	nt	nt	nt	nt	nt	-0.9%
O=P1(c2ccccc2)Nc2ccccc2N1c1ccccc1 (configuration not stated)	50.1µM*	nt	?	nt	nt	nt
CC1=C2C(=O)C3C(CC=C4C[C@@H](O)CC[C@@]43C)[C@@H]2CC[C@]12O[C@@H]1C[C@H](C)CN[C@H]1C2C (some centres not stated)	nt	nt	nt	nt	nt	3.8%
COc1cc(-c2ccc(N)c(OC)c2)ccc1N	?	50.1µM*	?	-19.0%	0.3%[0.501 µM]	nt
CN(CC(=O)Nc1cccc(F)c1)CC(=O)Nc1cccc(S(=O)(=O)N(C)c2ccccc2)c1	0.891µM*	nt	39.8µM*	nt	nt	nt
S=C=Nc1cccc(C2(N3CCCCC3)CCCCC2)c1	-16.5%	-2.2%	-18.1%	-8.8%	14.1µM*	-7.1%
O=c1[nH]c2sccc2c2ccccc12	nt	nt	nt	nt	nt	4.9%
CC1C(=O)OC2O[C@]3(C)CC[C@H]4C(C)CCC1[C@]24OO3 (some centres not stated)	nt	nt	nt	nt	6.5%[2.33 µM]	-12.8%
CNC(C(=O)c1ccccc1)C(OC)c1cccc([N+](=O)[O-])c1 (configuration not stated)	-12.2%	-4.0%	39.5%	1.9%	56.2µM*	6.2%
Cc1ccccc1C(=O)NNC(=S)NC(=O)COc1ccccc1	4.47µM*	?	?	nt	0.562µM*	?
c1ccc2c(CNC3CCCCC3)c[nH]c2c1	-19.7%	-4.2%	10.4%	nt	-8.5%	5.6%
C=Cn1ccnc1P(=S)(c1ccc(N(C)C)cc1)c1nccn1C=C	?	?	10.7%	-0.7%	-30.3%[59 µM]	-3.7%
CCOc1nc(NC(C)C)nc(N2CC3CC(C2)c2cccc(=O)n2C3)n1 (configuration not stated)	20µM*	11.3%	?	nt	-27.9%	0.4%
Cc1ccc(S(=O)(=O)NN)c(C)c1N1CCCC1=O	-8.1%[11.4 µM]	1.6%	61.8%	56.1%	nt	56.2µM*
CC1(C)CC(CCNCc2ccc3c(c2)OCO3)(Cc2ccccc2)CCO1 (configuration not stated)	-13.0%	-34.2%	13.6%	?	-1.9%[12.7 µM]	-8.3%
COc1ccc(CN2CCN(c3ncnc4sc5c(c34)CCCC5)CC2)cc1F	-29.8%	-28.6%	5.1%	nt	?	nt
CCCC(=O)O[C@@H]1[C@@H](C)[C@@]2(O)[C@@H](C=C(CO)C[C@@]3(O)C(=O)C(C)=C[C@@H]23)[C@@H]2C(C)(C)[C@]12OC(=O)CCC	nt	nt	nt	nt	nt	-13.1%
Clc1ccc(OCCCN2CCCC2)cc1Cl	3.98µM*	?	?	-6.2%	10µM*	7.5%
O=Cc1cn(Cc2c(F)cccc2Cl)c2ccccc12	13.9%	-0.7%	46.5%	nt	44.9%[59 µM]	50.1µM*
COc1cc(OC)c(OC)cc1CN1CCN(C(=O)COc2ccc3ccccc3c2)CC1	3.16µM*	44.7µM*	50.1µM*	nt	10µM*	-21.0%
CCCCC/C=C\C/C=C\C/C=C\C/C=C\CCCC(=O)NCCCl	nt	nt	nt	nt	?	31.6µM*
CC(C)[N+](C)(CCC(C(N)=O)(c1ccccc1)c1ccccc1)C(C)C	25.1µM*	-18.0%	?	nt	-74.0%[2.33 µM]	-74.2%
O=P1(N(CCCl)CCCl)NCCCO1 (configuration not stated)	-25.9%	0.3%	24.1%	nt	17.8µM*!	-8.7%
Cc1ccc(/C=C2\C(=O)NC(=S)N(c3ccccc3F)C2=O)s1	70.8µM*	50.1µM*	?	?	?	14.1µM*
